PREPL inh: inhibits the human prolyl oligopeptidase-like enzyme; 320,000 compounds, 0.68% hits; inhibition, % at 5.96 µM; recombinant PREPL, fluorescence polarization activity-based probe; in the data active = inhibition above about 43%;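 also: 0% = enzyme with DMSO and 100% = wells lacking enzyme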
LYPLA2 inh: blocks human lysophospholipase 2, a PME1 counter-screen | O95372 | recombinant LYPLA2, FP-Rh probe fluorescence polarization | inhibition, % at 5.9 µM | 320,000 compounds, 0.38% hits | AID 2177;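 active = inhibition above the screen-wide mean plus 3 SD, limit set per campaign, cut at about 26% in these data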;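 also: 0% = LYPLA2 with DMSO and 100% = wells lacking LYPLA2 enzyme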
PME-1 primary: blocks human protein phosphatase methylesterase 1; recombinant PME-1, FP-Rh probe fluorescence polarization; inhibition, % at 5.9 µM; 320,000 compounds, 0.53% hits;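 active = inhibition above the campaign mean of all compounds plus 3 SD, cut at about 26% in these data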;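 also: competitive labeling of PME-1 active site by serine hydrolase directed probe; 0% = PME-1 with DMSO and 100% = wells lacking PME-1 enzyme; inhibitors block probe labeling so polarization falls and inhibition rises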
LYPLA1 inh: blocks human lysophospholipase 1, a PME1 counter-screen; O75608; recombinant LYPLA1, FP-Rh probe fluorescence polarization; inhibition, % at 5.9 µM; 320,000 compounds, 0.16% hits; AID 2174;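 active = inhibition above the mean of all tested compounds plus 3 SD, set per campaign, cut at about 14% in these data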;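 also: inhibitors block serine hydrolase probe labeling of LYPLA1 so polarization falls; 0% = enzyme with DMSO and 100% = wells lacking LYPLA1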
Fam108B inh: blocks mouse Fam108B hydrolase in RBBP9 counter-screen | recombinant Fam108B, FP-Rh probe fluorescence polarization | inhibition, % at 9.51 µM | 300,000 compounds, 0.33% hits | AID 1947;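 active = inhibition above the screen mean inhibition plus 3 SD, computed separately per campaign, cut at about 18% in these data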;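 also: inhibitors lower polarization as less probe binds the enzyme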
LYPLA1 confirm: counter-screen for PME1 inhibitors: confirmation of human LYPLA1 inhibitors. AID 2233. 480 compounds, 69% hits. recombinant LYPLA1, FP-Rh probe fluorescence polarization. shares compounds with LYPLA1 inh. inhibition, % at 5.9 µM;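 active = mean inhibition across replicates above the hit cutoff set in the primary screen, cut at about 15% in these data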;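 also: loss of FP-Rh probe labeling of LYPLA1 seen as lower polarization; 0% = LYPLA1 with DMSO and 100% = wells lacking LYPLA1 enzyme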
LYPLA2 confirm: counter-screen for PME1 inhibitors: confirmation of human LYPLA2 inhibitors; shares compounds with LYPLA2 inh; recombinant LYPLA2, FP-Rh probe fluorescence polarization; inhibition, % at 5.9 µM; 1,100 compounds, 72% hits;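 active = mean inhibition across replicates above the hit cutoff set in the primary screen, cut at about 26% in these data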;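 also: blocked labeling of the enzyme by serine hydrolase FP-Rh probe lowers polarization; 0% = enzyme with DMSO and 100% = wells lacking LYPLA2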
Active calls of the source: *. Only some compounds are listed: those with a hit (about 1.3% of all), similar ones and a draw of the others.

CC(C)c1ccc(NC(=O)NCc2ccccn2)cc1 was read as PREPL inh 3.6, LYPLA2 inh 27.9*, PME-1 primary 5.1, LYPLA1 inh 4.0, Fam108B inh 0.4 and LYPLA2 confirm -1.9.
Screening COc1ccc2nc3cccc(OC)c3nc2c1 returned PREPL inh 3.6, LYPLA2 inh 4.5, PME-1 primary -2.7, LYPLA1 inh 0.2 and Fam108B inh 8.0.
Cc1cc(S(=O)(=O)Nc2ccc(C(=O)NCC(c3ccco3)N(C)C)cc2)ccc1F (configuration not stated) was read as PREPL inh -4.6, LYPLA2 inh -3.0, PME-1 primary -0.3, LYPLA1 inh -0.5 and Fam108B inh -3.1.
`COc1ccc(CN2CCC(=O)N([C@H](CO)Cc3ccccc3)CC2)cc1OC` gave PREPL inh 8.8, LYPLA2 inh 0.8, PME-1 primary -0.2, LYPLA1 inh -1.4 and Fam108B inh -3.7.
`CC(=O)N1CCN(c2ccc(NCc3ccccc3)cc2)CC1` gave PREPL inh 38.0, LYPLA2 inh 5.3, PME-1 primary 3.2, LYPLA1 inh -2.3 and Fam108B inh -2.7.
`O=C(CCCCCN1C(=O)c2ccccc2C1=O)Nc1ccc(S(=O)(=O)N2CCCCC2)cc1` gave PREPL inh 8.1, LYPLA2 inh 41.8*, PME-1 primary 3.9, LYPLA1 inh 26.4*, Fam108B inh -7.6, LYPLA1 confirm 29.7* and LYPLA2 confirm 41.5*.
`OC(CN1CCN(c2cccc(C(F)(F)F)c2)CC1)c1c[nH]c2ccccc12` (configuration not stated) gave PREPL inh 36.8, LYPLA2 inh 56.6*, PME-1 primary 5.3, LYPLA1 inh 22.6*, Fam108B inh 5.7, LYPLA1 confirm 29.7* and LYPLA2 confirm 48.9*.
For COc1ccc(N(C)C(=O)C2CCN(S(=O)(=O)c3cccc4nonc34)CC2)cc1 the results were PREPL inh 6.1, LYPLA2 inh 4.4, PME-1 primary 0.2, LYPLA1 inh 1.0 and Fam108B inh -0.1.
For COc1ccc(NC(=O)CSc2nnc(NC(=O)c3ccc(S(=O)(=O)N4CCOCC4)cc3)s2)cc1 the results were PREPL inh 2.4, LYPLA2 inh 0.4, PME-1 primary 5.3, LYPLA1 inh -1.9 and Fam108B inh -3.6.
Cc1[nH]c2ccccc2c1C(=O)CN1CCN(C/C=C/c2ccccc2)CC1 was read as PREPL inh 11.5, LYPLA2 inh 55.8*, PME-1 primary 0.2, LYPLA1 inh 31.4*, Fam108B inh 2.0, LYPLA1 confirm 30.6* and LYPLA2 confirm 53.7*.
`O=C1N=C(N2CCN(Cc3ccccc3)CC2)S/C1=C/c1cccs1` gave PREPL inh -22.2, LYPLA2 inh 46.8*, PME-1 primary -3.3, LYPLA1 inh 25.1*, Fam108B inh -2.9, LYPLA1 confirm 35.6* and LYPLA2 confirm 55.4*.
`O=C(COc1ccc(Br)cc1)Nc1ccc(Cc2ccncc2)cc1` gave PREPL inh -37.3, LYPLA2 inh 29.6*, PME-1 primary -16.8, LYPLA1 inh 23.1*, Fam108B inh -0.7, LYPLA1 confirm 25.2* and LYPLA2 confirm 21.8.
For COc1ccc(C(CNC(=O)COc2ccc(-c3ccccc3)cc2)N2CCOCC2)cc1 (configuration not stated) the results were PREPL inh 20.4, LYPLA2 inh 43.6*, PME-1 primary 5.0, LYPLA1 inh 44.8*, Fam108B inh 1.3, LYPLA1 confirm 56.8* and LYPLA2 confirm 44.7*.
O=C(c1cc(COc2ccc(F)cc2F)on1)N1C[C@H]2CC[C@H]1C2 was read as PREPL inh 14.9, LYPLA2 inh 26.9*, PME-1 primary 1.3, LYPLA1 inh 2.4, Fam108B inh 0.8 and LYPLA2 confirm 0.6.
`COc1ccc(/C=N/NC(=O)c2cnccn2)cc1O` gave PREPL inh 0.0, LYPLA2 inh 2.9, PME-1 primary 5.3, LYPLA1 inh -2.3 and Fam108B inh 4.2.

From PubChem
